Drawing on PubChem BioAssay, this text covers composite z-score and z-score for 13 molecules.

Assay [1] relates to Human papillomavirus type 1a protein E7 (residues 44-93). Briefly: HPV1a E7 fragment binders on microarrays, primary screen, biochemical, small-molecule microarray, residues 44-93, 635 nm fluorescence (AID 1108).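 Further: E7 fragment applied at 1 µg/mL in TBST for 1 h at 4 C; score combines spot fluorescence with its signal to noise ratio.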 The conditions noted are these: small-molecule microarray binding, fluorescence 635 nm; higher = more signal.
A short description of assay [2]: modulators of HCV replicon luciferase signal, primary screen, HCV replication inhibitor project, Huh7 cells, luciferase reporter (AID 1109).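 Further: huh7 hepatoma cells harbouring a luciferase neomycin HCV replicon reporter; luciferase luminescence as measure of HCV replicon replication; test concentration not given here.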 The conditions noted are these: 48 h, higher = more signal.
Assay [3] deals with Left-right determination factor 2 (Homo sapiens) (UniProt O00292). As to the kind of experiment: LEFTY2 binders on small-molecule microarrays, primary screen, biochemical, small-molecule microarray, 635 nm fluorescence scan (AID 1110). The conditions noted are these: LEFTY2 binding, higher = more signal.
Assay [4] deals with Calmodulin-1 (Homo sapiens) (UniProt P0DP23). Briefly: CALM1 binders on microarrays, EGTA buffer, profiling panel, biochemical, small-molecule microarray, Cy5-labelled CALM1 (AID 1111).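 Further: labelled calmodulin applied in Tris saline Tween buffer holding calcium plus EGTA and DTT.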 The conditions noted are these: Cy5-CALM1 binding fluorescence, higher = more signal.
For assay [5] the target is unchanged. As to the kind of experiment: calcium-bound CALM1 binders on microarrays, profiling panel, artefact control for SMM control-protein annotation, biochemical, small-molecule microarray, Cy5-labelled CALM1, plus calcium (AID 1112).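 Further: score merges spot fluorescence with signal to noise from triplicate slides.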 Conditions: Cy5-CALM1 binding fluorescence, higher = more signal.
A short description of assay [6]: small-molecule microarray binders of probe aWnt5a, primary screen, biochemical, biotinylated probe, 635/667 nm fluorescence (AID 1113).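 Further: score merges 667 nm fluorescence intensity with signal-to-noise per printed feature.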 Conditions: higher = more signal.
Assay [7] is described as follows: small-molecule microarray binders of probe aShh, primary screen, biochemical, biotinylated probe, 635/667 nm fluorescence (AID 1114).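 Further: probe is biotin-labelled aShh protein from a stem cell growth factor screen; measures binding of labelled protein to compounds printed on the slide; score merges feature fluorescence at 667 nm with signal-to-noise.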 Conditions: higher = more signal.
The nature of assay [8]: small-molecule microarray binders of probe aNog, primary screen, biochemical, biotinylated probe, 635/667 nm fluorescence (AID 1115).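 Further: probe is biotinylated aNog protein used at 0.15 µg/mL for 1 h at 4 C; z-score combines 667 nm fluorescence of each spot with its signal to noise.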 The conditions noted are these: higher = more signal.
Assay [9] has as its target Torsin-1A-interacting protein 1 (Homo sapiens) (UniProt Q5JTV8). Briefly: LAP1 binders from COS7 cell lysate, primary screen, small-molecule microarray, 635/667 nm fluorescence (AID 1116). Conditions: COS7-hLAP1 lysate binding, 635 nm fluorescence, higher = more signal.
Assay [10] deals with Alpha-bungarotoxin (Bungarus multicinctus) (UniProt P60615). Briefly: alpha-bungarotoxin binders on microarray, profiling panel, artefact control for SMM control protein annotation, biochemical, small-molecule microarray, Alexa647 label, 635/667 nm fluorescence (AID 1117). The conditions noted are these: alpha-BTX-A647 binding fluorescence, higher = more signal.

Structures are written as SMILES.

Sequence of Torsin-1A-interacting protein 1 (Homo sapiens) (Q5JTV8 whole entry, looked up): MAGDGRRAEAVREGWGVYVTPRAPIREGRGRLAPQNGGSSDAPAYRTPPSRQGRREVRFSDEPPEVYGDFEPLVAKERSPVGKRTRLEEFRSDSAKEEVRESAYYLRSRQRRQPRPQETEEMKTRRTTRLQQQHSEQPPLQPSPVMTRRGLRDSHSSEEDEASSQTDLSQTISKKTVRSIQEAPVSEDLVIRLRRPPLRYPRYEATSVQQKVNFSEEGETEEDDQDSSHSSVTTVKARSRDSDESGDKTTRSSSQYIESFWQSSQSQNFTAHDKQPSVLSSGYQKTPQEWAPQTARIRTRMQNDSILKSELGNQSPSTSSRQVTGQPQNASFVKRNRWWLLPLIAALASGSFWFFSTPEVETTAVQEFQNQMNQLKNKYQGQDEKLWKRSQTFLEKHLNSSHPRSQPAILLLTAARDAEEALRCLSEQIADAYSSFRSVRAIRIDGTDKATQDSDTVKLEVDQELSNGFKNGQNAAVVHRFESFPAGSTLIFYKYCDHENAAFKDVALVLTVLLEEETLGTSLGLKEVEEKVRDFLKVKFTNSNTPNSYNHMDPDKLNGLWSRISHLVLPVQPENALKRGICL
Sequence of Alpha-bungarotoxin (Bungarus multicinctus) (P60615 whole entry, looked up): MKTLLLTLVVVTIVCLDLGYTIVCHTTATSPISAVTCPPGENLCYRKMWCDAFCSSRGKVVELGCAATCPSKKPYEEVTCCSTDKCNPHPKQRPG
Sequence of Left-right determination factor 2 (Homo sapiens) (O00292 whole entry, looked up): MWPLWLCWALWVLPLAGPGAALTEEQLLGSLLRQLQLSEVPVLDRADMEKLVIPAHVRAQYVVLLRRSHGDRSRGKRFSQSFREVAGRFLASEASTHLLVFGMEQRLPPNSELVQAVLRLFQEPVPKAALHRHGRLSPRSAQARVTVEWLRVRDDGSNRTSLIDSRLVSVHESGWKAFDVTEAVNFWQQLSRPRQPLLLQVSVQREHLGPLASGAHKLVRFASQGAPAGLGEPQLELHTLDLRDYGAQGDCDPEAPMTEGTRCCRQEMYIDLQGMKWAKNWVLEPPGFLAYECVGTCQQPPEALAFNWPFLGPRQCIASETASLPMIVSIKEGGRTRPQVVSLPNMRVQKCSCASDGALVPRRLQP

As to `COC(=O)[C@H](Cc1ccccc1)N1CC(/C=C/C2CC2)=C[C@H]1[C@H](O)Cc1ccccc1`, the composite z-score in assay [1] is 0.484; in assay [3], 0.396; in [4], 0.405; in assay [5], -0.647; in assay [6] it was -0.0944; in assay [7] it was -0.0693. Further, the composite z-score in assay [8] was 0.287; in [9] it was 0.425; in assay [10], 1.2. The z-score in assay [2] is -4.03.

With `O=C(NCC(F)(F)F)[C@@H]1c2ccccc2C(=O)N(Cc2ccccc2C(F)(F)F)[C@H]1c1ccc(CO)cc1`, the composite z-score is -0.315 in assay [1]; -1.02 in assay [3]; 0.0216 in assay [4]; 0.792 in [5]; -0.276 in assay [6]; 0.0044 in assay [7]. Further, the composite z-score in assay [8] is -0.101; in [9] it was -0.121; in [10], -0.695. In assay [2], this molecule yielded a z-score of -0.941.

As to `COC(=O)c1ccc([C@H](NC(=O)c2ccco2)[C@]2(C)C[C@H]2C2CCCCC2)cc1`, the composite z-score in assay [1] was -0.0855; in assay [3], -1.6; in assay [4] it was 1.51; in assay [5], 1.39; in [6] it was -0.096; in assay [7] it was 0.142. Besides, the composite z-score is 1.46 in assay [8], -0.101 in assay [9] and 0.351 in assay [10]. In [2], the z-score was -0.978.

Regarding `O=C1O[C@@H](c2ccccc2)[C@@H](c2ccccc2)N2[C@@H](c3ccccc3OCCO)[C@]3(C(=O)Nc4ccc(C#CCCO)cc43)[C@@H](C(=O)N3CCCCCCC3)[C@H]12`, the composite z-score in assay [1] turned out to be 1.51; in assay [3], 1.82; in assay [4], 3.18; in [5] it was 1.89; in assay [6] it was 1.64; in assay [7], 3.42. For the same molecule, the composite z-score in assay [8] came to 3.79; in assay [9], 5.67; in assay [10] it was 4.61. In addition, in assay [2], the z-score was -1.74.

As for `Cn1cccc1C(O)C1C=CC2C(=O)NC(=O)C2N1Nc1ccc(Cl)cc1Cl` (stereo not given), the composite z-score is 0.981 in [1]; -0.378 in [3]; 2.24 in assay [4]; 0.879 in assay [5]; 0.0044 in assay [6]; 0.184 in assay [7]. The composite z-score turned out to be 1.92 in [8], 2.08 in assay [9] and 2.28 in [10]. In assay [2], this molecule returned a z-score of -0.202.

As to `COCCOC(=O)N1C(=O)[C@@]2(c3cc(C#Cc4ccc(OC)cc4)ccc31)[C@H](c1ccccc1OCCO)N1[C@H](c3ccccc3)[C@H](c3ccccc3)OC(=O)[C@H]1[C@@H]2C(=O)N1CCCCCCC1`, the composite z-score amounted to 1.03 in assay [1]; 1.17 in assay [3]; 2.84 in assay [4]; 1.6 in assay [5]; 1.26 in [6]; 2.59 in assay [7]. In addition, the figures for the composite z-score in assay [8], in [9] and in assay [10] were 3.38, 5.26 and 1.8, respectively. For the same molecule, the z-score in [2] is -1.36.

Turning to `NC(=O)NCC#Cc1ccc2c(c1)[C@]1(C(=O)N2)[C@H](C(=O)NC[C@H](O)c2ccccc2)[C@H]2C(=O)O[C@H](c3ccccc3)[C@H](c3ccccc3)N2[C@@H]1c1ccc(OCCO)cc1`, the composite z-score in [1] was 1.25; in assay [3], -0.461; in assay [4], 0.616; in [5], 0.541; in assay [6], -0.143; in assay [7], -0.0769. The composite z-score in assay [8] was -0.418; in [9], 0.863; in [10] it was 1.43. Further, the z-score in [2] is -1.22.

Regarding `Cc1ccc(S[C@]2(C(=O)O)CC(=O)N(Cc3ccccc3Cl)[C@@H]2c2ccc(CO)cc2I)cc1`, the composite z-score in assay [1] is -0.455; in assay [3], 0.0515; in assay [4] it was -0.326; in assay [5], -0.952; in [6], -0.483; in [7], 0.209. Further, the composite z-score was -1.13 in assay [8], -0.421 in assay [9] and -0.338 in assay [10]. The z-score in assay [2] is -1.77.

Turning to `Cc1ccccc1C(O)C1C=CC2C(=O)N(C)C(=O)C2N1N(c1ccccc1)c1ccccc1` (stereo not given), the composite z-score is -1.19 in assay [1]; -0.0024 in assay [3]; -0.945 in assay [4]; -0.454 in assay [5]; 0.0737 in assay [6]; 0.0582 in assay [7]. Moreover, the results for the composite z-score in [8], in assay [9] and in assay [10] were 0.387, 0.0266 and 0.305, respectively. Also, in assay [2], the z-score is -0.247.

With `O=C1N(Cc2ccccc2)c2ccccc2[C@@H]2OC(c3ccc(OCCCO)cc3)=N[C@]12Cc1ccccc1`, the composite z-score in [1] was 1.45; in assay [3], 0.0601; in assay [4] it was 1.05; in [5], -0.338; in [6], 0.0037; in assay [7] it was 0.138. In addition, the values for the composite z-score in assay [8], in [9] and in assay [10] were 0.0705, 0.685 and 0.807, respectively. Further, the z-score in assay [2] was -2.69.

Take `COc1ccc([Si](C)(C)[C@H]2[C@H](CCn3cc([C@H](O)c4ccccc4)nn3)O[C@@]3(C(=O)N(Cc4ccc(N5C(=O)c6cccc7cccc5c67)cc4)c4ccccc43)[C@@H]2C)cc1`: the composite z-score was 0.0891 in assay [1]; -0.638 in assay [3]; 0.103 in assay [4]; 0.0758 in [5]; -0.131 in [6]; -0.154 in assay [7]. The composite z-score in [8] is -0.0065; in assay [9], 0.112; in [10], 0.0628. For the same molecule, the z-score in assay [2] was -2.6.

For `C=C[C@@H](COC(C)=O)N(C(=O)OC(C)(C)C)S(=O)(=O)c1ccc(Br)cc1`, the composite z-score is 0.789 in assay [1]; 1.27 in assay [3]; 0.486 in assay [4]; 0.367 in assay [5]; 0.0973 in assay [6]; -0.141 in assay [7]. The composite z-score is -0.0317 in assay [8], 1.06 in assay [9] and 1.32 in assay [10]. The molecule also displayed a z-score in assay [2] of 0.429.

As to `CCOC(=O)C[C@H]1[C@H](OC(=O)c2ccc(C(=O)c3ccccc3)cc2)[C@@H](NC(=O)Cc2ccc(OC)cc2)c2cc(OCCCO)ccc2N1C(=O)c1ccccc1`, the composite z-score was 0.41 in [1]; 0.117 in assay [3]; 0.0574 in assay [4]; 0.425 in assay [5]; 0.112 in assay [6]; -0.237 in assay [7]. For the same molecule, the figures for the composite z-score in assay [8], in assay [9] and in assay [10] were 0.0775, 0.516 and 0.168, respectively. The same molecule showed a z-score in [2] of -1.15.
